Compound activity (PubChem BioAssay)
GALK inhibitor: inhibitors of human galactokinase (GALK). Potency, µM (series often up to 57.5 µM), without a hit: top-dose activity, negative = inhibition, actives largely listed as inhibitors. 44,000 tested, under 10 active. P51570. recombinant GALK, Kinase-Glo ATP luminescence, 1 h;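 further: plate controls were full GALK reaction for no effect and reaction lacking GALK for full effect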
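Compounds were pinned into ATP buffer, then GALK-galactose mix was added (final 5 nM enzyme, 35 uM ATP, 100 uM galactose, pH 8.0). After 1 h at room temperature, Kinase-Glo Plus was added and luminescence read.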
FH mod: Identification of activators of human fumarate hydratase by quantitative high-throughput screening. Fumarate hydratase, mitochondrial (Homo sapiens), P07954. FH coupled MDH/diaphorase resazurin fluorescence, 15 min. Potency, µM (doses to about 79.9 µM), inactives show at the top dose activity change, negative = inhibition, actives largely listed as inhibitors. actives 0.22% (n = 54,000). AID 1347055, 2019; further: potency means the concentration at half of the fitted maximal effect; on the % scale 0 is the no-effect control and ±100 the full control effect; the screen sought activators but most active calls are inhibition curves; nearly all actives have a fitted effect of over 45% in size
Target sequence (P07954 whole entry, looked up): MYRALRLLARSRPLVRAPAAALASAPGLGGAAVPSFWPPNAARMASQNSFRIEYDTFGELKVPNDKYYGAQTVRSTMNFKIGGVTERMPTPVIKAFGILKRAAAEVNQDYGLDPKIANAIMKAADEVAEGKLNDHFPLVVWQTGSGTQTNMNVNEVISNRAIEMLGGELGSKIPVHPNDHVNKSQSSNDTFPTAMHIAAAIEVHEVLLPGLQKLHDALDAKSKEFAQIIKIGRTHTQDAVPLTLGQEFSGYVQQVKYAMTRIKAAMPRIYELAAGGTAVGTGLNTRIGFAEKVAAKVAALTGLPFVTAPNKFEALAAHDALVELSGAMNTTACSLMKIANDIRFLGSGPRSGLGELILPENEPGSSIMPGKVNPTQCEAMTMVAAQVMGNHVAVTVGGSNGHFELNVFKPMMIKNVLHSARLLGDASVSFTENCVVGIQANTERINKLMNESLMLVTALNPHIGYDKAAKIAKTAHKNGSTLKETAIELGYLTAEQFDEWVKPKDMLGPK
HTT-AS promoter: HTT-AS promoter activation; actives 0.24% (n = 48,000); AID 1508624; Potency, µM (top dose mostly 57.5 µM), inactives show at the top dose activity change, positive = activation, most hits filed as activators; HEK293 HTT-AS promoter firefly luciferase reporter, 24 h; response scale: percent change from vehicle, -100% = no light; further: potency means the concentration at half of the fitted maximal effect; nearly all actives have a fitted effect of over 55% in size
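HEK293 luciferase promoter-reporter cells (2,500/well) plated 24 h, then compounds added at up to 57.5 uM final for 24 h at 37 °C. Firefly luminescence by Dual-Glo, normalized to vehicle (0%) and zero RLU (-100%).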
HTT promoter inh: HTT promoter inhibition; HEK293 HTT promoter firefly luciferase reporter, 24 h; Potency, µM (titrated, usually from 57.5 µM), for inactives: at the top dose activity change, negative = inhibition, hits mostly inhibitors; actives 0.93% (n = 48,000); AID 1508623; further: potency means the concentration at half of the fitted maximal effect; nearly all actives have a fitted effect of over 50% in size
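HEK293 cells carrying firefly luciferase reporters were seeded at 2,500 per well in Opti-MEM and cultured for 24 h. They were then treated with compounds at up to 57.5 uM final for 24 h at 37 degrees C before Dual-Glo luminescence readout.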
NTMT1 inhibitor: NTMT1 methyltransferase inhibition | Q9BV86 | NTMT1 MTase-Glo SAH luminescence, purified enzyme | Potency, µM (series often up to 114 µM), without a hit: top-dose activity change, negative = inhibition, most hits filed as inhibitors | actives 2.5% (n = 59,000) | AID 1645870;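 further: potency means the concentration at half of the fitted maximal effect; plate controls were DMSO vehicle for no effect and no enzyme for full effect; nearly all actives have a fitted effect of over 65% in size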
* hit, by the source's call; ? = inconclusive; . = no result shown; ! = not confirmed by another sample; [ ] = remark or other dose. Only some compounds are listed: those with a hit (about 2.5% of all), similar ones and a draw of the others. The call rests on the fitted dose curve; in most records, active means well fitted curve in the direction sought with a large enough effect; inconclusive means small, poorly fitted or top-dose-only effect, or another doubt; inactive means no such curve, though single readings can be large; an effect the other way counts as inactive or inconclusive.

SMILES	GALK inhibitor	FH mod	HTT-AS promoter	HTT promoter inh	NTMT1 inhibitor
O=C(Nc1ccc(F)c(F)c1)c1cc(S(=O)(=O)NC2CCCCCC2)ccc1F	-6%	?	-38%	25µM*	1%
COc1cc(CNc2ccc3[nH]c(=O)[nH]c3c2)cc(Br)c1OCc1ccc(F)cc1	-2%	?	-35%	?	-6%
CC(=O)c1cccc(NC(=O)Nc2nnc(-c3ccncc3)s2)c1	.	.	.	.	1%
CCOc1ccccc1NC(=O)CCc1c(C)nc2cc(-c3ccccc3)nn2c1C	0%	-26%	-66%	?	4%
Cc1ccc(NC(=O)/C(C#N)=C\c2ccc(-c3ccc(Cl)cc3)o2)c(C)c1	0%	10%	-5%	0%	6%
CSc1nc(N)c2ncn([C@@H]3O[C@H](COP(=O)(O)OP(=O)(O)OP(=O)(O)O)C(O)[C@H]3O)c2n1 (stereo partly specified)	.	-3%[53.3 µM]	.	.	.
CCN1C(=O)c2cccc3c(S(=O)(=O)Nc4ccc(O)c(C(=O)O)c4)ccc1c23	6%	32µM*	-4%	0%	-15%
COc1ccccc1NC(=O)c1ccc2c(Cl)c3c(nc2c1)CCCC3	9%	-18%	5%	3%	0%
CCOc1ccc(/C=C2\SC(=O)N(CCN)C2=O)cc1	.	9%	.	.	-12%
COc1ccccc1N=c1scc(-c2ccc(S(=O)(=O)N3CCCC3)cc2)n1C	-4%	-23%	-78%	3.2µM*	-4%
CN1CCC(Nc2ncc3ncnc(Nc4ccc(F)c(Cl)c4)c3n2)CC1	.	0%	-11%	-16%	45µM*
CS(=O)(=O)Nc1ccc(-c2nc(NCc3ccc(-c4ccnc(C(F)(F)F)c4)cc3)c3ccccc3n2)cc1	.	.	.	.	7%
Cc1ccc(NS(=O)(=O)c2cccc(C#N)c2)c2[nH]cc(C#N)c12	.	.	.	.	13%
C[C@@H](Oc1cc(-n2cnc3ccc(CN4CCN(C)CC4)cc32)sc1C(N)=O)c1ccccc1C(F)(F)F	.	1%[53.3 µM]	-45%	?	8.9µM*
COc1cc2c(Nc3ccc(Br)cc3F)ncnc2cc1OCC1CCN(C)CC1	.	2%	-3%	11%	35µM*!
COc1ccccc1C(=O)N1c2ccccc2C(C)(c2ccc(Cl)cc2)CC1(C)C (stereo unspecified)	-5%	-10%	-50%	25µM*	-1%
CCN(CC)CCn1c(-c2ccccc2)nc2c(NCCO)nc(C)nc21	.	.	.	.	89µM*
Cc1cnccc1-c1nc(Nc2ccc(F)c(F)c2)c2ccccc2n1	.	.	.	.	-5%
CCN1CCN(c2ccc(NS(=O)(=O)c3c(C)nc4sccn4c3=O)cc2Cl)CC1	1%	-4%	-45%	16µM*	10%
COc1ccc(CCNC(=O)c2c(C)nn(-c3ccc(F)cc3)c2-n2cccc2)cc1OC	-1%	-9%	-34%	20µM*	20%
Cc1oc(-c2ccccc2F)nc1CS(=O)(=O)CC(=O)N1CCN(c2ccc(Cl)cc2)CC1	-1%	-13%	-55%	28µM*	?
Cc1ccc(CNC(=O)C(=O)NCC(c2cccnc2)N2CCN(c3ccccc3F)CC2)cc1 (stereo unspecified)	0%	-7%	-48%	14µM*	5%
CC(C)N(CCC(=O)c1ccc2ccccc2c1)Cc1ccccc1	.	?	.	.	50µM*
COc1ccc(OC)c(CCNc2ncnc3onc(C)c23)c1	2%	17%	-71%	16µM*	-12%
COc1ccc(C(=O)Nc2noc3ccccc23)cc1	7%	-6%	?	-10%	11µM*
SMILES	GALK inhibitor	FH mod	HTT-AS promoter	HTT promoter inh	NTMT1 inhibitor
COc1cccc(C(=O)c2c(N)c(-c3nc(-c4ccccc4)cs3)c3ccccn23)c1	8%	17%	3%	-1%	6%
COc1cc(Cl)c(C)cc1NC(=O)CSc1ncc(S(=O)(=O)c2ccc(C(C)(C)C)cc2)c(=O)[nH]1	-6%	?	-9%	-4%	18µM*
COc1ccc(CNC(=O)C(=O)NCC(c2cccnc2)N2CCN(c3ccccc3)CC2)cc1 (stereo unspecified)	-12%	-5%	-36%	13µM*	-4%
CCN(CC)CCNC(=O)c1c(C)[nH]c(/C=C2\C(=O)Nc3ccc(Cl)cc32)c1C	.	-19%	.	.	25µM*
Cc1cc(NCc2ccc(Cl)cc2)n2cnnc2n1	7%	16%	-70%	25µM*	11%
CO[C@@H]1[C@@H](O)[C@H](O)[C@@H](n2c3c(Cl)cccc3c3c4c(c5c6cccc(Cl)c6[nH]c5c32)C(=O)NC4=O)O[C@H]1CO	.	.	.	.	-12%
O=C(NO)c1cnc(N2C[C@H]3C[C@@H]2CN3c2cc(C(F)(F)F)ccn2)nc1	.	.	.	.	1%
Cc1noc(C)c1-c1ccc2ncnc(NCC3CCN(C)CC3)c2c1	.	.	.	.	-13%
O=C(NC1CCCc2c1cnn2CCO)c1ccccn1 (stereo unspecified)	.	.	.	.	12%
O=C(NCC(c1cccnc1)N1CCN(c2ccccc2F)CC1)C(=O)Nc1ccc(F)cc1F (stereo unspecified)	1%	-3%	-9%	-28%	14%
CCOC(=O)C1=C(CN2CCN(c3ccc(C)cc3C)CC2)NC(=O)NC1c1ccc(OC)cc1 (stereo unspecified)	0%	?	-37%	28µM*	0%
N#Cc1ccc(-c2ccc(CNc3ccc(N4CCC(C#N)CC4)cc3)o2)cc1	.	.	.	.	-8%[57.5 µM]
COc1cc(CNc2ccc3[nH]c(=O)[nH]c3c2)cc(Cl)c1OCc1ccc(F)cc1	-11%	35µM*	-13%	-13%	3%
Cc1cc(N[S+](=O)([O-])c2ccc(NC(=O)Cc3nc4ccc(Cl)cc4[nH]3)cc2)no1	.	.	.	.	-4%[57.5 µM]
COc1ccc(-n2c(-c3ccco3)nc3c(cnn3-c3ccc(Cl)cc3)c2=O)cc1	-2%	-22%	-53%	35µM*	?
COc1ccccc1N1CCN(S(=O)(=O)c2cc(C(=O)Nc3ccc(Oc4ccccc4)cc3)ccc2F)CC1	-6%	-22%	-42%	1.4µM*	4%
O=C1c2ccccc2C(=O)C1(c1ccccc1)N1CCN(c2cccc(C(F)(F)F)c2)CC1	3%	-19%	-22%	?	7%
[O-][n+]1cccc(-c2nc3c(Cl)cccc3cc2[C@@H](Nc2ncnc3cccnc23)C(F)(F)F)c1	.	.	.	.	-1%
Cc1ccc(/C=C/C(=O)Nc2ccc3nc(N4CCC(C)CC4)cc(C)c3c2)cc1	6%	-28%	-8%	-8%	89µM*
COc1ccc(/C=C(\C#N)c2nc3ccccc3n2C)c(OC)c1	-3%	?	3.5µM*	66%	?
CCOc1ccccc1CN1CCc2nc(N3CCN(c4ccccc4F)CC3)ncc2C1	1%	-5%	-51%	14µM*	5%
CC(C)c1ccc(NC(=O)c2ccc3c(c2)CCN3S(=O)(=O)c2ccccc2)cc1	0%	-22%	-15%	-27%	19%
Cc1cccc(-n2c3nc(=O)n(C)c(=O)c-3cc3ccc(Cl)cc32)c1C	0%	5%	-10%	-8%	-15%
Clc1cccc(N2CCN(c3ncnc4c3nc3n4CCCC3)CC2)c1	8%	-25%	?	-28%	50µM*
CN[C@@H](C)C(=O)N[C@H](C(=O)N1CCC[C@H]1C(=O)Nc1sc(-c2ncco2)nc1-c1ccccc1)C1CCCCC1	.	.	.	.	12%
